The text below walks through data of PubChem BioAssay (Tox21).

Experiment [1] in a line: Nuclear factor erythroid 2-related factor 2/antioxidant responsive element (Nrf2/ARE) small molecule agonists: qHTS cell viability counter screen in human keratinocytes (AID 1919968; active = well fitted curve in the direction sought with a large enough effect in the repeat runs; an effect the other way counts as inactive or inconclusive; also: nearly all actives have a fitted effect of over 55% in size). An outline of the steps: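 In human HaCaT keratinocytes stably expressing an ARE-driven luciferase, compound exposure lasted 23 h at 37 C under 5% CO2. Viable cells are quantified with a protease-based fluorogenic reagent (CellTiter-Fluor) read 1 h after addition.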
A general note: In qHTS, concentration-response curves come from the screen itself.

The nature of experiment [2]: Nuclear factor erythroid 2-related factor 2/antioxidant responsive element (Nrf2/ARE) small molecule agonists: luciferase reporter gene qHTS assay in human keratinocytes (AID 1919969). Also: nearly all actives have a fitted effect of over 35% in size. In general terms: A reporter such as luciferase makes a cellular process visible.
In experiment [3] the target is Gonadotropin-releasing hormone receptor (Homo sapiens) (UniProt P30968). The experiment is described as follows: Human gonadotropin-releasing hormone receptor (GnRHR) small molecule agonists, calcium flux assay in GnRHR-HEK293 cells (AID 1920063). Also: nearly all actives have a fitted effect of over 35% in size. An outline of the steps: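 Intracellular calcium rise is the read-out: engineered human GnRHR HEK293 cells, dye-loaded, are exposed to DMSO-dissolved compounds and fluorescence at Ex/Em 480/540 is tracked for 3 min.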
For orientation: Calcium flux is commonly read through the fluorescence of an indicator in the cells.

In experiment [4] the target is KiSS-1 receptor (Homo sapiens) (UniProt Q969F8). Nature of the experiment: Human kisspeptin (KISS1R) small molecule agonists, calcium flux assay in KISS1R-HEK293 cells (AID 1920064; active = well fitted curve in the direction sought with a large enough effect in the repeat runs; an effect the other way counts as inactive or inconclusive). An outline of the steps: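 Concentration-response testing used 15 concentrations in triplicate on human KISS1R-expressing HEK293 cells. Calcium-dependent fluorescence (Ex/Em 480/540) was followed kinetically for 3 min after compound transfer.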

Experiment [5] can be described thus: G protein-coupled receptor (GPCR) small molecule agonists, calcium flux assay: HEK293 wild type cell line counter screen (AID 1920065). In short, it runs like this:
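Fluorescence intensity signals activation. After overnight (18 h) culture and a 1 h calcium dye load at 37 C, compounds are added by pin tool and the plate read at 480/540 nm for 3 min in 1 s steps.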

Experiment [6] in a line: p53 small molecule agonists, cell-based qHTS assay with human liver microsomes (AID 1963577).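 Also: p53 response element beta-lactamase reporter cells with liver microsomes plus NADPH.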 In short, it runs like this: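 Reporter activation was measured by LiveBLAzer fluorescence intensity in p53RE-bla cells, which had been exposed to compounds for 16 h at 37 C alongside 0.5 mg/mL human liver microsomes and 0.5 mg/mL NADPH (final concentrations).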
Experiment [7] is described as follows: p53 small molecule agonists, cell-based qHTS assay with rat liver microsomes (AID 1963578). In short, it runs like this: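 Compound in DMSO added to p53RE-bla cells 5 h post-plating; rat microsomes/NADPH 0.5 mg/mL final; 16 h, 37 C; LiveBLAzer 2 h RT.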
Experiment [8] can be described thus: p53 small molecule agonists, cell-based qHTS assay with rat liver microsomes: qHTS cell viability counter screen (AID 1963580). Also: nearly all actives have a fitted effect of over 45% in size. An outline of the steps:
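Cytotoxicity counter screen: intracellular ATP measured by CellTiter-Glo luminescence in the same wells as the beta-lactamase reporter read, on HCT-116 p53RE-bla cells exposed 16 h at 37 C to compounds with rat liver microsomes and NADPH, each 0.5 mg/mL final.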

Experiment [9] can be described thus: p53 small molecule agonists, cell-based qHTS assay: qHTS cell viability counter screen (AID 1963581). Also: nearly all actives have a fitted effect of over 45% in size. An outline of the steps: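 Luminescence from CellTiter-Glo, reflecting ATP content, serves as the cytotoxicity measure; it is taken after the 2 h reporter substrate step in HCT-116 p53RE-bla cells dosed for 16 h at 37 C.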
A short description of experiment [10]: p53 small molecule agonists, cell-based qHTS assay (AID 1963582; active = well fitted activation curve with a large enough effect in the signal ratio in the repeat runs, not every such curve was filed as active; the % refers to the signal ratio). In short, it runs like this:
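After plating, p53RE-bla cells sat 5 h in the incubator; compounds or DMSO vehicle were pinned in; a 16 h incubation at 37 C followed; FRET substrate was added and, 2 h later at RT, fluorescence was measured.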

Experiment [11] has as its target 5-hydroxytryptamine receptor 2A (Homo sapiens) (UniProt P28223). Nature of the experiment: 5-hydroxytryptamine receptor 2A (HTR2A) small molecule antagonists, cell-based qHTS assay (AID 1963586). Also: nearly all actives have a fitted effect of over 45% in size. An outline of the steps:
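CHO cells stably expressing human HTR2A were plated for 18 h at 37 C, then loaded with calcium dye for 1 h. Compounds were preincubated 5 min at room temperature before DOI (4 nM solution) was added. Kinetic fluorescence was read for 3 min.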

For experiment [12] the target is unchanged. The experiment is described as follows: 5-hydroxytryptamine receptor 2A (HTR2A) small molecule agonists, cell-based qHTS assay (AID 1963587). Also: nearly all actives have a fitted effect of over 30% in size. An outline of the steps:
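CHO cells stably expressing human HTR2A, plated 18 h, loaded with calcium dye 1 h at 37 C. Agonist mode: compounds added and intracellular calcium fluorescence recorded kinetically for 2 min at 1 sec intervals.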

For experiment [13], the target named is Muscarinic acetylcholine receptor M1 (Homo sapiens) (UniProt P11229). Nature of the experiment: Cholinergic receptor muscarinic 1 (CHRM1) small molecule antagonists, cell-based qHTS assay (AID 1963588). Also: nearly all actives have a fitted effect of over 40% in size. Also: potency is read from the fitted curve at half-maximal effect. In short, it runs like this: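 Compounds were tested at 15 concentrations in three independent runs. Dye-loaded CHRM1-CHO cells were exposed 5 min at room temperature before stimulation by acetylcholine added at 50nM. Intracellular calcium was read kinetically on FDSS for 3 min.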

Experiment [14] shares this target. The experiment is described as follows: Cholinergic receptor muscarinic 1 (CHRM1) small molecule agonists, cell-based qHTS assay (AID 1963589). Also: nearly all actives have a fitted effect of over 35% in size. An outline of the steps: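 Fluorescent calcium dye reports M1 activation in stably transfected CHO cells. Compounds, 15 concentrations, added after 1 h dye loading at 37 C; kinetic reading at 1 sec intervals.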
A short description of experiment [15]: cAMP Responsive Elements (CRE) small molecule agonists, cell-based qHTS assay (AID 1963590). In short, it runs like this:
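Compound exposure lasted 3 h at 37 C/5% CO2 in CRE-bla HEK 293T cells grown in assay medium with 10% dialyzed FBS and 25 mM HEPES. Reporter signal came from LiveBLAzer B/G FRET substrate, 2 h, room temperature.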

The nature of experiment [16]: cAMP Responsive Elements (CRE) small molecule antagonists, cell-based qHTS assay (AID 1963591; active = well fitted inhibition curve with a large enough effect in the signal ratio in the repeat runs, not every such curve was filed as active; the % refers to the signal ratio). In short, it runs like this:
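Stimulation used NKH477 at a final 0.25 uM for 3 h in compound-treated CRE-bla HEK293T cells, seeded 18 h beforehand. Reporter activity was measured with LiveBLAzer B/G FRET substrate after 2 h at room temperature.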

Experiment [17] deals with Beta-2 adrenergic receptor (Homo sapiens) (UniProt P07550). The experiment is described as follows: Adrenergic beta2 receptor (ADRB2) small molecule antagonists, cell-based qHTS assay (AID 1963592). Also: series mostly up to about 92 µM; nearly all actives have a fitted effect of over 50% in size. In short, it runs like this: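 Assay format: CHO-ADRB2 cells, 18-20hr seeding at 37C/5% CO2, then compound plus 1nM isoproterenol agonist mix for 0.5hr RT. Homogeneous time-resolved fluorescence cAMP detection after 1hr, expressed as 665/615 nm ratio.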

In experiment [18] the target is D(2) dopamine receptor (Homo sapiens) (UniProt P14416). Nature of the experiment: Dopamine D2 receptor (DRD2) small molecule agonists, cell-based qHTS assay (AID 1963594). Also: nearly all actives have a fitted effect of over 35% in size. In short, it runs like this:
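HEK293 cells stably expressing human DRD2, pre-treated with PDE inhibitor Ro20-1724 (0.1 mM final) and compound 10 min at room temperature, then stimulated with NKH477 (200nM […]) for 30 min. cAMP read by HTRF (665/620 nm).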

Experiment [19] has the same target. Nature of the experiment: Dopamine D2 receptor (DRD2) small molecule antagonists, cell-based qHTS assay (AID 1963595; active = well fitted inhibition curve with a large enough effect in the signal ratio in the repeat runs, with a control signal flat; the % refers to the signal ratio). An outline of the steps: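 HTRF cAMP read-out at 665 and 620 nm emission (340 nm excitation). Antagonist mode: compounds were tested against 12 nM quinpirole in DRD2-HEK293 cells, with 200 nM NKH477 raising cAMP and 0.1 mM Ro20-1724 blocking its breakdown.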

The nature of experiment [20]: p53 small molecule agonists, cell-based qHTS assay with human liver microsomes: qHTS cell viability counter screen (AID 1963579). Also: nearly all actives have a fitted effect of over 45% in size. An outline of the steps:
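HLM-supplemented (0.5 mg/mL final) and NADPH-supplemented (0.5 mg/mL final) p53RE-bla cultures, 4,000 cells per well, were dosed with compounds in DMSO for 16 h at 37 C; luminescent ATP detection (CellTiter-Glo, 30 min, room temperature) quantified surviving cells.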

Molecules are shown by their SMILES. Records with an inconclusive call do not appear. A structure can be active in one record and inactive in another. Activity calls are given as the source filed them. Unless noted, calls follow the shape of the full dose curve.

5-hydroxytryptamine receptor 2A (Homo sapiens), sequence (P28223 whole entry, looked up): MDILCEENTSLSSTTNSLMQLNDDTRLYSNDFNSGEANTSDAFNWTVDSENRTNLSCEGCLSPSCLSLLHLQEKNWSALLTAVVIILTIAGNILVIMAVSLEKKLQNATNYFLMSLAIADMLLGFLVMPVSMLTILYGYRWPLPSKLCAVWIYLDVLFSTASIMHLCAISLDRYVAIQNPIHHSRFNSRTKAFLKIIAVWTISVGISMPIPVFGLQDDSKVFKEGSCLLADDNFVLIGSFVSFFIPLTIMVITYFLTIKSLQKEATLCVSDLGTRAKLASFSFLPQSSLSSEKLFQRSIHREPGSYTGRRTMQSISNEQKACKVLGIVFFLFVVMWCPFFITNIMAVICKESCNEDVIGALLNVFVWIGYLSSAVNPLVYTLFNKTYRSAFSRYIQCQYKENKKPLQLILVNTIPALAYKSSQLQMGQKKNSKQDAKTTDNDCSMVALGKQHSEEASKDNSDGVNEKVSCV
Gonadotropin-releasing hormone receptor (Homo sapiens), sequence (P30968 whole entry, looked up): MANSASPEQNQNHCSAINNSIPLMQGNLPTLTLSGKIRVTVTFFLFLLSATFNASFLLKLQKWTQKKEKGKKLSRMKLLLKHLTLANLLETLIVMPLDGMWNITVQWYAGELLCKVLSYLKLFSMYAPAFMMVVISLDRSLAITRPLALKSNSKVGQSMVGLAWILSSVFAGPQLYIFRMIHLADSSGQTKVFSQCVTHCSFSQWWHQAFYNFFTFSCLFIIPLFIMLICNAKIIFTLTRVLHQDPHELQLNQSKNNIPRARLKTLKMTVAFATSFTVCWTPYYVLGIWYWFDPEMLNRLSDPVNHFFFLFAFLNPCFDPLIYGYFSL
KiSS-1 receptor (Homo sapiens), sequence (Q969F8 whole entry, looked up): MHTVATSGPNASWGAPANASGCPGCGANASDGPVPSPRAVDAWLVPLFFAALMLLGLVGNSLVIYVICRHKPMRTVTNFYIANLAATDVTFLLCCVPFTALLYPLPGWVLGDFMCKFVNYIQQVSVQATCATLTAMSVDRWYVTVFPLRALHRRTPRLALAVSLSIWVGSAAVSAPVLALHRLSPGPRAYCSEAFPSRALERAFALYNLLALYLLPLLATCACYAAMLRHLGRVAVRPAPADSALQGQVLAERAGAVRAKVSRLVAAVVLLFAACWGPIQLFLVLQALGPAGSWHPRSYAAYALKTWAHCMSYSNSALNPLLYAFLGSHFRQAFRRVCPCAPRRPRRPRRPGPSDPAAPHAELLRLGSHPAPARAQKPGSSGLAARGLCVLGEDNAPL
Muscarinic acetylcholine receptor M1 (Homo sapiens), sequence (P11229 whole entry, looked up): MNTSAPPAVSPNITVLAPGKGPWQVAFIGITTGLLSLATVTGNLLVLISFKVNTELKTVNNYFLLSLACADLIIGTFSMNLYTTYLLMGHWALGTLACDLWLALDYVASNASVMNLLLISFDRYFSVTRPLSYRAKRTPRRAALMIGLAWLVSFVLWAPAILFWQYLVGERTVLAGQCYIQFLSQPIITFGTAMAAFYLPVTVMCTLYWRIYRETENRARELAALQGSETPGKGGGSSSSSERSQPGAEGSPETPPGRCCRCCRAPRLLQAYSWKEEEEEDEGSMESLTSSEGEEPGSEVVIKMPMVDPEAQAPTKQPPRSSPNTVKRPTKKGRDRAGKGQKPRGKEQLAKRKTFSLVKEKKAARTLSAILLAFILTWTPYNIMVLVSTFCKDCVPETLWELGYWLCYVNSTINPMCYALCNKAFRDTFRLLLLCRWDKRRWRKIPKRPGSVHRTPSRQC
D(2) dopamine receptor (Homo sapiens), sequence (P14416 whole entry, looked up): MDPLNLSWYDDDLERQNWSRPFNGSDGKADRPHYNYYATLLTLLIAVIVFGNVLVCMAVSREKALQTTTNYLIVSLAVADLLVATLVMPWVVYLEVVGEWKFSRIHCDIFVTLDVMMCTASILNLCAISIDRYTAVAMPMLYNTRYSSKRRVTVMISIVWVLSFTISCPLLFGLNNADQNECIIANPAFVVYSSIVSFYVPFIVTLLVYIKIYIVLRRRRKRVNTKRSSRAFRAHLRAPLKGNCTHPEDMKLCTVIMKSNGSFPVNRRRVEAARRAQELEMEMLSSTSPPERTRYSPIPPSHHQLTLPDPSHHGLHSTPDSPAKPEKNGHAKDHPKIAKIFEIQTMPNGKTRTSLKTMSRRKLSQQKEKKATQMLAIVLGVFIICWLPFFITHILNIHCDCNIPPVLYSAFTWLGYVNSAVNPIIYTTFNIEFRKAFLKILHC
Beta-2 adrenergic receptor (Homo sapiens), sequence (P07550 whole entry, looked up): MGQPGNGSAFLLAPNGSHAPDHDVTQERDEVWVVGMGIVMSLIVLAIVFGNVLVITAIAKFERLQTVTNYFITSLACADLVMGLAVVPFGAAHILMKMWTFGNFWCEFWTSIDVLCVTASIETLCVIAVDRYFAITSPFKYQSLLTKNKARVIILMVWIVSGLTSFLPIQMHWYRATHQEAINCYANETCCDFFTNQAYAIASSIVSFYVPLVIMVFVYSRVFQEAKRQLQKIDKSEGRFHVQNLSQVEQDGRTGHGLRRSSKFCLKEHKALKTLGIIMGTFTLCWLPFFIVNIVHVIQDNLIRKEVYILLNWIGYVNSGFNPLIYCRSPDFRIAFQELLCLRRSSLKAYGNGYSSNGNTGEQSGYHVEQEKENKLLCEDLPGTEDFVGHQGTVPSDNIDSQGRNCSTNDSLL

As for `C=CC(=O)OCCCCCC(C)C`, the Potency result in [1], in experiment [2], in experiment [3], in [4], in experiment [5] and in experiment [6] was “inactive” throughout. Moreover, the Potency result in experiment [7], in [8], in experiment [9], in experiment [10], in [11] and in experiment [12] was “inactive” in each case. The Potency entry in [13], in [14], in experiment [15], in [16], in [17] and in experiment [18] was “inactive” each time. In addition, the Potency entry in [19] is “inactive”.

On to `N#CC1(N=NC2(C#N)CCCCC2)CCCCC1`, for which the Potency entry in experiment [1], in [2], in experiment [3], in experiment [4], in experiment [5] and in experiment [6] was “inactive” in each case. In addition, the Potency result in experiment [7], in [20], in experiment [9], in [10], in experiment [11] and in experiment [12] was “inactive” in each case. The Potency result in experiment [13], in [14], in experiment [16], in [18] and in [19] was “inactive” each time.

`Nc1nc(=S)[nH][nH]1`: the Potency result in [1], in [2], in [3], in [4], in experiment [5] and in [6] was “inactive” each time. The Potency result in experiment [7], in [8], in [9], in experiment [10], in [11] and in experiment [12] was “inactive” throughout. The Potency result in experiment [13], in [14], in [15], in [16], in [17] and in [18] was “inactive” in each case. For the same compound, in experiment [19], the Potency result was “inactive”.

`CNC`: the Potency result in [1], in [2], in experiment [3], in experiment [4], in [5] and in experiment [6] was “inactive” each time. Moreover, the Potency result in experiment [7], in experiment [20], in experiment [9], in [10], in experiment [12] and in experiment [15] was “inactive” each time. For the same compound, the Potency result in experiment [16], in experiment [17], in experiment [18] and in experiment [19] was “inactive” throughout. Besides, in [13], the Potency is 3.34 µM (active) and inactive.

Turning to `O=[N+]([O-])c1cc(Cl)ccc1Cl`, the Potency result in experiment [1], in [2], in [3], in experiment [4], in experiment [5] and in experiment [6] was “inactive” in each case. Also, the Potency entry in [7], in experiment [8], in experiment [9], in [10], in experiment [11] and in [12] was “inactive” each time. Moreover, the Potency entry in [13], in [14], in experiment [15], in experiment [16], in experiment [17] and in experiment [18] was “inactive” each time. Moreover, the Potency entry in [19] was “inactive”.

`ClCOCCl`: the Potency result in experiment [1], in experiment [2], in experiment [3], in [4], in [5] and in experiment [6] was “inactive” each time. Moreover, the Potency entry in experiment [7], in experiment [20], in experiment [9], in experiment [10], in experiment [11] and in [13] was “inactive” each time. For the same compound, the Potency entry in experiment [14], in experiment [15], in experiment [16], in [17], in [18] and in [19] was “inactive” each time.

As for `O=C(O)COc1ccc(Cl)cc1Cl`, the Potency result in experiment [1], in experiment [2], in [3], in experiment [4], in [5] and in experiment [6] was “inactive” each time. The Potency entry in [7], in experiment [20], in experiment [9], in experiment [10], in experiment [11] and in [12] was “inactive” each time. The Potency result in experiment [13], in experiment [14], in experiment [16], in experiment [17], in [18] and in [19] was “inactive” in each case.
